Measured values from PubChem BioAssay (Tox21).
Records with an inconclusive call do not appear. Where a call stands in place of a potency, no number is given. Calls of active or inactive are those of the source. Unless noted, calls follow the shape of the dose curve; as a rule, active = well fitted curve in the direction sought with a large enough effect in the repeat runs; inconclusive = weak or mixed curves; inactive = no such curve, though single readings can be large; an effect the other way counts as inactive or inconclusive.

Key:
[1] = qHTS assay to identify small molecule agonists of the RXR signaling pathway - cell viability counter screen (AID 1159529); also: nearly all actives have a fitted effect of over 50% in size; also: potency is read from the fitted curve at half-maximal effect
In short: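 In this parallel viability measure, GeneBLAzer RXR-alpha HEK 293T cells (2% charcoal-stripped FBS) were given a 5 hr preincubation, treated with compounds 16 hr at 37 C, and read by CellTiter-Glo luminescence.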

[2] = qHTS assay to identify small molecule antagonists of the retinoid acid receptor (RAR) signaling pathway - cell viability counter screen (AID 1159551); also: nearly all actives have a fitted effect of over 35% in size
In short: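 Cytotoxicity counter screen in C3RL4 cells: 6 h compound exposure with 1 uM retinol (final), viability from cellular ATP by luminescence.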

[3] = qHTS assay to identify small molecule antagonists of the retinoic acid receptor (RAR) signaling pathway (AID 1159552; also: nearly all actives have a fitted effect of over 50% in size)
In short: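 C3RL4 RARE-luc cells, overnight plating; retinol 1 uM final added right after compound; 6 hr 37 C; luciferase read at 30 min RT.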

[4] = qHTS assay to identify small molecule agonists of the retinoic acid receptor (RAR) signaling pathway (AID 1159553)
In short: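 Agonist activity was scored in C3RL4 cells bearing a retinoic acid response element luciferase construct. Cells were treated with compounds for 6 hr at 37 C, and luciferase signal was measured as luminescence.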

[5] = qHTS assay to identify small molecule antagonists of the estrogen related receptor (ERR) signaling pathway - cell viability counter screen (AID 1224818);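 also: series mostly up to about 46 µM; viability measured after 17.5 h of compound exposure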
In short: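 Cells carrying the ERR pathway reporter were seeded and incubated for 6 hours before compound addition. After a 17.5-hour exposure at 37 C, live-cell protease activity was measured by CellTiter-Fluor fluorescence following 30 minutes of incubation.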

[6] = qHTS assay to identify small molecule antagonists of the estrogen related receptor signaling pathway with the pleiotropic PPARgamma coactivator (PGC) cell viability counter screen (AID 1224822;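 also: series mostly up to about 46 µM; viability read after 17.5 h compound exposure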)
In short: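 Seed PGC/ERR cells (2,000/well); incubate 6 h at 37 C/5% CO2; pin-transfer compounds in DMSO; incubate 17.5 h at 37 C; add CellTiter-Fluor; after 30 min read fluorescence.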

[7] = qHTS assay to identify small molecule antagonists of the estrogen related receptor (ERR) signaling pathway (AID 1224819;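 also: luminescence from an ERR-driven luciferase reporter measured with One-Glo reagent; series mostly up to about 46 µM; nearly all actives have a fitted effect of over 50% in size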)
In short: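 Compounds dissolved in DMSO were pin-transferred onto ERR cells that had been plated 6 h earlier, and cells were then incubated 18 h at 37 C; signal was luciferase luminescence via One-Glo.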

[8] = qHTS assay to identify small molecule agonists of the estrogen related receptor (ERR) signaling pathway (AID 1224820)
In short: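 ERR reporter cells (NTP line) plated 2,000/well, incubated 6 h at 37 C/5% CO2, then pinned with compounds in DMSO and held 18 h at 37 C. One-Glo added; luminescence read after 30 min at room temperature.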

[9] = system: estrogen-related receptor alpha (ERRalpha) with PGC-1alpha coactivator, human; test: qHTS assay to identify small molecule antagonists of the estrogen related receptor signaling pathway with the pleiotropic PPARgamma coactivator (PGC) (AID 1224821; calls by dose curve;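 also: series mostly up to about 46 µM; lower luminescence signal means antagonism of PGC/ERR signalling; nearly all actives have a fitted effect of over 50% in size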)
In short: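 Cells engineered for PGC/ERR signalling (line from NTP) were plated 6 h at 37 C/5% CO2, then exposed to DMSO-dissolved compound for 18 h at 37 C. Luciferase activity was read by One-Glo luminescence after 30 min at room temperature.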

[10] = qHTS assay to identify small molecule agonists of the estrogen related receptor signaling pathway with the pleiotropic PPARgamma coactivator (PGC) (AID 1224823)
In short: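 PGC/ERR reporter cells were seeded, rested 6 h at 37 C/5% CO2, then exposed to compounds in DMSO by pin transfer for 18 h at 37 C. Luciferase activity was read as luminescence after One-Glo reagent and 30 min at room temperature.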

## O=S(=O)(Oc1ccc(Cl)cc1)c1ccccc1
[1]
  Potency: inactive
[2]
  Potency: inactive
[3]
  Potency: inactive

## COc1ccc(C)cc1[N+](=O)[O-]
[1]
  Potency: inactive
[2]
  Potency: inactive
[3]
  Potency: inactive
[4]
  Potency: inactive

## Cc1cccc(Nc2ccccc2)c1
[1]
  Potency: inactive
[2]
  Potency: inactive
[3]
  Potency: inactive

## CCOc1ccc(O)cc1
[1]
  Potency: inactive
[2]
  Potency: inactive
[3]
  Potency: inactive

## COc1cccc(N(C)C(=S)Oc2ccc3c(c2)CCCC3)n1
[1]
  Potency: inactive
[2]
  Potency: inactive
[3]
  Potency: inactive
[4]
  Potency: inactive

## O=C(c1ccc(F)cc1)C1CCN(CCn2c(=S)[nH]c3ccccc3c2=O)CC1
[1]
  Potency: inactive
[2]
  Potency: inactive
[3]
  Potency: inactive

## Nc1ccccc1S(=O)(=O)c1ccccc1
[1]
  Potency: inactive
[2]
  Potency: inactive
[3]
  Potency: inactive
[4]
  Potency: inactive

## CCOc1ccc(N)c([N+](=O)[O-])c1
[1]
  Potency: inactive
[2]
  Potency: inactive
[3]
  Potency: inactive
[4]
  Potency: inactive

## O=[N+]([O-])c1ccc(NCCO)c(OCCO)c1
[1]
  Potency: inactive
[2]
  Potency: inactive

## COC(=O)c1ccc(I)cc1S(=O)(=O)NC(=O)Nc1nc(C)nc(OC)n1
[1]
  Potency: inactive
[2]
  Potency: inactive

## C=C(C)C(=O)OCCO
[1]
  Potency: inactive
[2]
  Potency: inactive
[3]
  Potency: inactive
[4]
  Potency: inactive

## C=CCOc1ccccc1OCC(O)CNC(C)C (stereo unspecified)
[1]
  Potency: inactive
[2]
  Potency: inactive
[3]
  Potency: inactive
[4]
  Potency: inactive

## Nc1ccc(S(=O)(=O)Nc2ccccc2)cc1
[1]
  Potency: inactive
[2]
  Potency: inactive
[3]
  Potency: inactive
[4]
  Potency: inactive

## CC1(c2ccccc2)OC(C(=O)O)=CC1=O (stereo unspecified)
[1]
  Potency: inactive
[2]
  Potency: inactive
[3]
  Potency: inactive
[4]
  Potency: inactive

## COc1cc(Cl)c(OC)cc1N
[1]
  Potency: inactive
[2]
  Potency: inactive
[3]
  Potency: inactive
[4]
  Potency: inactive

## CCCCC/C=C\C/C=C\CCCCCCCC(=O)NC(C)c1ccccc1 (stereo unspecified)
[1]
  Potency: inactive
[2]
  Potency: inactive
[3]
  Potency: inactive
[4]
  Potency: inactive

## C/C=C/C=C/CO
[1]
  Potency: inactive
[2]
  Potency: inactive

## Nc1cccc(S(=O)(=O)c2cccc(N)c2)c1
[1]
  Potency: inactive
[2]
  Potency: inactive

## COc1cc2c(cc1OC)C(C(C(=O)N(CCc1ccc(OC)c(OC)c1OC)CCc1ccc(OC)c(OC)c1OC)c1ccccc1)=NCC2 (stereo unspecified)
[1]
  Potency: inactive
[2]
  Potency: inactive
[3]
  Potency: inactive
[4]
  Potency: inactive

## CCO[C@H](Cc1ccc(OCCc2ccc(OS(C)(=O)=O)cc2)cc1)C(=O)O
[1]
  Potency: inactive
[2]
  Potency: inactive
[3]
  Potency: inactive
[4]
  Potency: inactive

## C[Si](C)(CCCN)O[Si](C)(C)CCCN
[1]
  Potency: inactive
[2]
  Potency: inactive
[3]
  Potency: inactive
[4]
  Potency: inactive

## COc1ccc(-c2nc3ccc(C4=NNC(=O)CC4C)cc3[nH]2)cc1 (stereo unspecified)
[1]
  Potency: inactive
[2]
  Potency: inactive
[3]
  Potency: inactive

## O=C(O)c1ccc(S(=O)(=O)O)cc1C(=O)O
[1]
  Potency: inactive
[2]
  Potency: inactive
[3]
  Potency: inactive
[4]
  Potency: inactive

## COC(C)OC
[1]
  Potency: inactive
[2]
  Potency: inactive
[3]
  Potency: inactive
[4]
  Potency: inactive

## OC(CN1CCC(Cc2ccc(F)cc2)CC1)c1ccc(Cl)cc1 (stereo unspecified)
[1]
  Potency: inactive
[2]
  Potency: inactive
[3]
  Potency: inactive
[5]
  outcome: inactive
[6]
  outcome: inactive

## Cc1cc(N)c2cc(NC(=O)Nc3ccc4nc(C)cc(N)c4c3)ccc2n1
[1]
  Potency: inactive
[2]
  Potency: inactive
[3]
  Potency: inactive
[4]
  Potency: inactive

## CCOCC(O)COc1ccc(NC(=O)CC[S+](C)C)cc1 (stereo unspecified)
[1]
  Potency: inactive
[2]
  Potency: inactive
[3]
  Potency: inactive
[4]
  Potency: inactive

## CN(C)CCN(Cc1ccsc1)c1ccccn1
[1]
  Potency: inactive
[2]
  Potency: inactive
[3]
  Potency: inactive
[4]
  Potency: inactive

## CCC(C)O (stereo unspecified)
[1]
  Potency: inactive
[2]
  Potency: inactive
[3]
  Potency: inactive
[4]
  Potency: inactive

## COc1cc2nc(N(C)CCCNC(=O)C3CCCO3)nc(N)c2cc1OC (stereo unspecified)
[1]
  Potency: inactive
[2]
  Potency: inactive
[3]
  Potency: inactive
[4]
  Potency: inactive
[5]
  outcome: inactive
[7]
  Potency: inactive
[8]
  outcome: inactive
[9]
  Potency: inactive
[6]
  outcome: inactive
[10]
  outcome: inactive

## CCCCCCCCCCCC(=O)OC[C@@H](O)[C@H]1OC[C@H](OCCO)[C@H]1OCCO
[1]
  Potency: inactive
[2]
  Potency: inactive
[3]
  Potency: inactive
[4]
  Potency: inactive

## CC(C)O.CC(C)O.CCOC(=O)/C=C(\C)O.CCOC(=O)/C=C(\C)O.[Ti]
[1]
  Potency: inactive
[2]
  Potency: inactive
[3]
  Potency: inactive
[4]
  Potency: inactive

## Cc1ccccc1S(=O)(=O)O
[1]
  Potency: inactive
[2]
  Potency: inactive
[3]
  Potency: inactive
[4]
  Potency: inactive

## CC1OC(=O)C(C)OC1=O (stereo unspecified)
[1]
  Potency: inactive
[2]
  Potency: inactive
[3]
  Potency: inactive
[4]
  Potency: inactive

## Cc1ncc(CO)c(C=O)c1O
[1]
  Potency: inactive
[2]
  Potency: inactive
[3]
  Potency: inactive
[4]
  Potency: inactive

## CCOC(=O)C1=C[C@]2(CC)CCCN3CCc4c(n1c1ccccc41)[C@@H]32
[1]
  Potency: inactive
[2]
  Potency: inactive
[3]
  Potency: inactive
[4]
  Potency: inactive
[5]
  outcome: inactive
[6]
  outcome: inactive

## C=C(C)C(=O)OCC
[1]
  Potency: inactive
[2]
  Potency: inactive
[3]
  Potency: inactive
[4]
  Potency: inactive

## C=CC1CC2C=CC1C2 (stereo unspecified)
[1]
  Potency: inactive
[2]
  Potency: inactive
[3]
  Potency: inactive
[4]
  Potency: inactive

## CCCCC(CC)COC(=O)COc1ccc(Cl)cc1Cl (stereo unspecified)
[1]
  Potency: inactive
[2]
  Potency: inactive
[3]
  Potency: inactive
[4]
  Potency: inactive

## CCCCCCCCCCCCCCCCCCOS(=O)(=O)O
[1]
  Potency: 43.6 µM (active)
[2]
  Potency: inactive
[3]
  Potency: inactive
[4]
  Potency: inactive
